Measured values from PubChem BioAssay (Tox21).
Several values for one entry are separate records, joined by “and”; a condition that tells them apart may be missing. Equal values may be shown once. Inconclusive results are not listed. Entries that show only a call come without a potency. A structure can be active in one record and inactive in another. Activity calls are given as the source filed them. Unless noted, the call rests on the fitted dose curve; in most records, active means well fitted curve in the direction sought with a large enough effect in the repeat runs; inconclusive means weak or mixed curves; inactive means no such curve, though single readings can be large; an effect the other way counts as inactive or inconclusive.

Legend:
[1] = qHTS assay to identify small molecule agonists of the estrogen receptor alpha (ER-alpha) signaling pathway in the presence of an antagonist - cell viability counter screen (AID 1259386);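 further: series mostly up to about 92 µM; cells exposed to compounds for 22 h at 37 °C before the viability read; nearly all actives have a fitted effect of over 30% in size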
Procedure, shortened: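 The test measures whether compounds kill ER-alpha reporter cells (VM7Luc4E2) under antagonist co-treatment (ICI-182,780, 10.0nM). Fluorescence from CellTiter-Fluor is read after a 22hr exposure.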

[2] = target: Progesterone receptor (Homo sapiens) (UniProt P06401); assay: qHTS assay to identify small molecule agonists of the progesterone receptor (PR) signaling pathway (AID 1346784; calls by dose curve; further: nearly all actives have a fitted effect of over 30% in size)
Procedure, shortened: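 Beta-lactamase reporter read-out: after 16 hr compound treatment at 37C and a further 2 hr at room temperature with LiveBLAzer B/G FRET substrate, fluorescence was measured in PR-UAS-bla HEK 293T cells grown in 2% charcoal-stripped serum.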

[3] = target: Progesterone receptor (Homo sapiens) (UniProt P06401); assay: qHTS assay to identify small molecule antagonists of the progesterone receptor (PR) signaling pathway (AID 1346795; active means well fitted inhibition curve with a large enough effect in the signal ratio in the repeat runs, not every such curve was filed as active; the % refers to the signal ratio)
Procedure, shortened: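 Read-out is fluorescence from the LiveBLAzer B/G FRET substrate, cleaved by a UAS-controlled beta-lactamase in PR-UAS-bla HEK293T cells after 16 hr exposure to compound plus 1 nM promegestone (final), followed by 2 hr at room temperature.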

[4] = qHTS assay to identify small molecule antagonists of the progesterone receptor (PR) signaling pathway - cell viability counter screen (AID 1346798); further: nearly all actives have a fitted effect of over 50% in size; further: potency means the concentration at half of the fitted maximal effect
Procedure, shortened: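 HEK293T PR-UAS-bla, 2% charcoal-stripped FBS; 4 hr pre-plate; cpd + R5020, 16 h 37C; LiveBLAzer read first; then CellTiter-Glo 30 min RT, luminescence.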

[5] = qHTS assay to identify small molecule agonists of the progesterone receptor (PR) signaling pathway - cell viability counter screen (AID 1346799; calls by dose curve; further: nearly all actives have a fitted effect of over 45% in size; further: potency means the concentration at half of the fitted maximal effect)
Procedure, shortened: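 Luminescence from CellTiter-Glo, added after the beta-lactamase FRET read in the same wells, gave cytotoxicity in PR-UAS-bla HEK293T cells treated with compounds for 16 hr at 37C.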

[6] = qHTS assay to identify small molecule antagonists of the TGF-beta/Smad signaling pathway - cell viability counter screen (AID 1346824); further: nearly all actives have a fitted effect of over 50% in size
Procedure, shortened: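 Cytotoxicity counter-screen run in the same wells as the beta-lactamase Smad reporter read: CellTiter-Glo luminescence after 30 min at room temperature. HEK 293T SBE-bla cells had 5 hr compound exposure at 37 C with TGF-beta1 (0.25 ng/mL stock).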

[7] = qHTS assay to identify small molecule agonists of the TGF-beta/Smad signaling pathway - cell viability counter screen (AID 1346829); further: top concentration of the series differs between compounds; nearly all actives have a fitted effect of over 45% in size
Procedure, shortened: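 Same-well cytotoxicity: CellTiter-Glo added after the 2 hr room-temperature beta-lactamase substrate step, luminescence measured 30 min later; cells had 5 hr of compound at 37 C.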

[8] = qHTS assay to identify small molecule agonists of the TGF-beta/Smad signaling pathway (AID 1346859; active means well fitted activation curve with a large enough effect in the signal ratio in the repeat runs, not every such curve was filed as active; the % refers to the signal ratio; further: series mostly up to about 77 µM)
Procedure, shortened: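 SBE-bla HEK 293T, 4,000 cells/well, plated o/n; cpd in DMSO, 5 hr, 37 C/5% CO2; B/G FRET substrate 2 hr RT; ex 405, em 460/530 nm.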

[9] = target: Thyrotropin-releasing hormone receptor (Homo sapiens) (UniProt P34981); assay: qHTS assay to identify small molecule agonists of the thyrotropin-releasing hormone receptor (TRHR) signaling pathway (AID 1346891; calls by dose curve; further: series mostly up to about 58 µM)
Procedure, shortened: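 Intracellular calcium rise, read as fluorescence every second for 3 min, served as the agonist signal in dye-loaded HEK293 cells expressing TRHR; each compound ran at 15 concentrations in triplicate.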

[10] = Caspase-3/7 induction in HepG2 cells by small molecules, qHTS assay (AID 1346978); further: nearly all actives have a fitted effect of over 15% in size; further: potency means the concentration at half of the fitted maximal effect
Procedure, shortened: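 Caspase-3/7 induction was measured by Caspase-Glo 3/7 luminescence (30 min, room temperature) after a 17 hr compound exposure of wild-type HepG2 cells seeded at 2,000 per well and pre-incubated 5 hr.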

[11] = Caspase-3/7 induction in CHO-K1 cells by small molecules, qHTS cell viability counter screen (AID 1346979); further: nearly all actives have a fitted effect of over 35% in size; further: potency means the concentration at half of the fitted maximal effect
Procedure, shortened: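 Cells (CHO-K1, wild type) are plated at 1,500 per well and incubated 5hr. Test compounds in DMSO are then pinned in, followed by 16hr at 37C and 5% CO2. Viability is read by CellTiter-Fluor fluorescence after 1hr.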

[12] = Caspase-3/7 induction in CHO-K1 cells by small molecules, qHTS assay (AID 1346980); further: nearly all actives have a fitted effect of over 15% in size
Procedure, shortened: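 Luminescent Caspase-Glo 3/7 read (30min, room temperature) quantified apoptosis induction. Cells were wild-type CHO-K1, treated with compound for 17hr at 37 C and 5% CO2.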

[13] = Caspase-3/7 induction in HepG2 cells by small molecules, qHTS cell viability counter screen (AID 1346981); further: series mostly up to about 92 µM; nearly all actives have a fitted effect of over 30% in size
Procedure, shortened: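 Treatment of HepG2 cells with DMSO-delivered compounds ran 16 hr at 37 C following a 5-hr pre-incubation of 2,000 cells/well. CellTiter-Fluor fluorescence, read after 1 hr, served as the viability measure in a qHTS format.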

[14] = target: Thyrotropin receptor (Homo sapiens) (UniProt P16473); assay: qHTS assay to identify small molecule antagonists of the thyroid stimulating hormone receptor (TSHR) signaling pathway (AID 1259385; calls by dose curve; further: nearly all actives have a fitted effect of over 20% in size)
Procedure, shortened: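 Antagonist mode: compound-treated TSHR-expressing HEK293 cells were stimulated with 1.5 ng/mL TSH (final) in presence of Ro20-1724 for 30 min at RT. HTRF cAMP detection after 1 h; each compound tested at 15 concentrations, triplicate.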

[15] = Human pregnane X receptor (PXR) small molecule agonists, qHTS cell viability counter screen (AID 1346977); further: nearly all actives have a fitted effect of over 50% in size; further: potency means the concentration at half of the fitted maximal effect
Procedure, shortened: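 PXR-Luc HepG2, 2,000 cells/well, 5% charcoal-stripped FBS; 5hr settle; cpd 24hr, 37C/5% CO2; CellTiter-Fluor at 23hr, read 1hr later (fluorescence).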

[16] = target: Nuclear receptor subfamily 1 group I member 2 (Rattus norvegicus) (UniProt Q9R1A7); assay: Rat pregnane X receptor (rPXR) activation by small molecules, qHTS assay (AID 1346983); settings: rPXR luciferase reporter cells, One-Glo luminescence, 24 h; max activation: stronger effect = higher value; further: nearly all actives have a fitted effect of over 20% in size
Procedure, shortened: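 Luminescent readout (One-Glo luciferase, 30 min room temperature) followed 24 hr compound treatment at 37 C of rPXR cells plated 2,000 per well and preincubated 5hr; qHTS format with compounds delivered in DMSO.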

[17] = target: Nuclear receptor subfamily 1 group I member 2 (Homo sapiens) (UniProt O75469); assay: CYP3A4 induction through human pregnane X receptor (PXR) by small molecules, qHTS assay (AID 1346984); further: nearly all actives have a fitted effect of over 40% in size
Procedure, shortened: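 After 24 h at 37C with compound, DPX-2 cells (HepG2, co-transfected PXR response element and CYP3A4 promoter-luciferase) got 3uM final P450-Glo Luciferin-IPA for 3 h; One-Glo luminescence followed.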

[18] = target: Nuclear receptor subfamily 1 group I member 2 (Homo sapiens) (UniProt O75469); assay: Human pregnane X receptor (PXR) small molecule agonists, qHTS assay (AID 1346982); further: nearly all actives have a fitted effect of over 35% in size; further: potency means the concentration at half of the fitted maximal effect
Procedure, shortened: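 Stable HepG2 line reporting PXR-mediated CYP3A4 expression via luciferase. Treatment: 24 hr with compounds in DMSO at 37 C. Detection: ONE-Glo luminescence.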

[19] = target: Thyrotropin-releasing hormone receptor (Homo sapiens) (UniProt P34981); assay: qHTS assay to identify small molecule antagonists of the thyrotropin-releasing hormone receptor (TRHR) signaling pathway (AID 1346877; active means well fitted inhibition curve with a large enough effect in the repeat runs, not every such curve was filed as active; further: series mostly up to about 51 µM)
Procedure, shortened: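 Overnight-plated (18 h, 37 °C) HEK293 cells expressing TRHR were dye-loaded 2 h, treated with compound, then stimulated with TRH at 1 nM final. Fluorescence intensity was captured every second for 3 min.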

Sequence of Thyrotropin receptor (Homo sapiens) (P16473 whole entry, looked up): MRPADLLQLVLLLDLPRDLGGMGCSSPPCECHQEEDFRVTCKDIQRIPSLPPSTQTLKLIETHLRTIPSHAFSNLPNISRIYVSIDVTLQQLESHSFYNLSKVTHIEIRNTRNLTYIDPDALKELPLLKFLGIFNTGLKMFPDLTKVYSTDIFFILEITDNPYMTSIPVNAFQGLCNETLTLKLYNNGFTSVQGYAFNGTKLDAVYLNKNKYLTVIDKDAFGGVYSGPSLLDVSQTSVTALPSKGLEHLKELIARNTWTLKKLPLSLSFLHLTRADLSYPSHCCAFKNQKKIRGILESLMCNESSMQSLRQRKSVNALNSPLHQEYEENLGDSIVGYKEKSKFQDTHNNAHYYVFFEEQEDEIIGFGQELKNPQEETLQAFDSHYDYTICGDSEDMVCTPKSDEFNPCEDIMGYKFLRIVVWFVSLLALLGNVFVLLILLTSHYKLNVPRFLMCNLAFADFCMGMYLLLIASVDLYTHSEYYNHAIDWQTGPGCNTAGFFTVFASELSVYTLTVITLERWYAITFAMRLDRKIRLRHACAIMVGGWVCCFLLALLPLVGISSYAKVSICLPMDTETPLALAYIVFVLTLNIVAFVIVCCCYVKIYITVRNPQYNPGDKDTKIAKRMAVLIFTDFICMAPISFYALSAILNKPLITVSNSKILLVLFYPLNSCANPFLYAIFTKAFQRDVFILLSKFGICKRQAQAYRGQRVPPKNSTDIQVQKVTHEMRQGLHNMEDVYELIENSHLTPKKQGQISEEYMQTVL
Sequence of Thyrotropin-releasing hormone receptor (Homo sapiens) (P34981 whole entry, looked up): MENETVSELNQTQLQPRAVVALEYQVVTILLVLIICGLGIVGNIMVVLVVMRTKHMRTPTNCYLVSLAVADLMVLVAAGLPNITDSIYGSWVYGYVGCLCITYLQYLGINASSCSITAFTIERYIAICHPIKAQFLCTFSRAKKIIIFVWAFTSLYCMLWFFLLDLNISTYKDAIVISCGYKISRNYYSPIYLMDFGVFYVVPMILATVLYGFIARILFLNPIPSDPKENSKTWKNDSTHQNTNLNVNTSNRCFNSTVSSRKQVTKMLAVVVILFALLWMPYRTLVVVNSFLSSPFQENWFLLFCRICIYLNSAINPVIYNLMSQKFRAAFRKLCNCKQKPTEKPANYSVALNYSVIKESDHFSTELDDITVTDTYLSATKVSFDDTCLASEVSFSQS
Sequence of Nuclear receptor subfamily 1 group I member 2 (Homo sapiens) (O75469 whole entry, looked up): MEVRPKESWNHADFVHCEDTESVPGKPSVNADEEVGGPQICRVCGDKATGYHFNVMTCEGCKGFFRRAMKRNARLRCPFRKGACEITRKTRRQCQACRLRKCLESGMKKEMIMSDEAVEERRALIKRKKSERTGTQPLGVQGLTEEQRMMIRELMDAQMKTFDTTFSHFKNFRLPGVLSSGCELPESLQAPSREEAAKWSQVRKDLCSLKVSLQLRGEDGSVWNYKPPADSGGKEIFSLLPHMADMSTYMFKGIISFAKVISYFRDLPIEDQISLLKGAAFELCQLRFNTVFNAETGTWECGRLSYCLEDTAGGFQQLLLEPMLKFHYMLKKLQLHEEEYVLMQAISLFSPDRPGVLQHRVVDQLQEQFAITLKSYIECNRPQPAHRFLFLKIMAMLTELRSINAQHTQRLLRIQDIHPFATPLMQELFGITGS
Sequence of Progesterone receptor (Homo sapiens) (P06401 whole entry, looked up): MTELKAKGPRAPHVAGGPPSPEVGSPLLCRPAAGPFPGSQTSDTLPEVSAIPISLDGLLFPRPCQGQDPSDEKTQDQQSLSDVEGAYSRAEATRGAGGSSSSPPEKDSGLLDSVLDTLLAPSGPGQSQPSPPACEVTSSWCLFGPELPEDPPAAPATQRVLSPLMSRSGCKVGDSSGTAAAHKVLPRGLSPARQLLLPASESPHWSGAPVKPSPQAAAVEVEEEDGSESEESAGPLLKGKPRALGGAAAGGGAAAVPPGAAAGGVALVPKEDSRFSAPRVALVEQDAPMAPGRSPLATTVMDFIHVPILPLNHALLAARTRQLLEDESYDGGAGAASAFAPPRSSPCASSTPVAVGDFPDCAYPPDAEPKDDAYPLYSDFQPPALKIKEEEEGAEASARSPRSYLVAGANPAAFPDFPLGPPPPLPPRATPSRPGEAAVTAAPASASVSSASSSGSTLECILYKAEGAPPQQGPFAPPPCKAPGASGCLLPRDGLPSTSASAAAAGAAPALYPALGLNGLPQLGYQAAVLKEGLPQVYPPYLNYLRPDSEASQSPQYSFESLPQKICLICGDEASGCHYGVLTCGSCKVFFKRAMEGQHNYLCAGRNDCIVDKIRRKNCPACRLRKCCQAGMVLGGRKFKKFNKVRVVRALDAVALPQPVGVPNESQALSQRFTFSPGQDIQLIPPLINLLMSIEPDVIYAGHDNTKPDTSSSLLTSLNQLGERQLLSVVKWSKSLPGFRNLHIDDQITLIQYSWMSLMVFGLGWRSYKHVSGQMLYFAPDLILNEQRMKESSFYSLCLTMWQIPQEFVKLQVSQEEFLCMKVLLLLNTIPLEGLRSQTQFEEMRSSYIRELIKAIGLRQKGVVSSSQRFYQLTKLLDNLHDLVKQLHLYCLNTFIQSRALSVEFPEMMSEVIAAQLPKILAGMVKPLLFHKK
Sequence of Nuclear receptor subfamily 1 group I member 2 (Rattus norvegicus) (Q9R1A7 whole entry, looked up): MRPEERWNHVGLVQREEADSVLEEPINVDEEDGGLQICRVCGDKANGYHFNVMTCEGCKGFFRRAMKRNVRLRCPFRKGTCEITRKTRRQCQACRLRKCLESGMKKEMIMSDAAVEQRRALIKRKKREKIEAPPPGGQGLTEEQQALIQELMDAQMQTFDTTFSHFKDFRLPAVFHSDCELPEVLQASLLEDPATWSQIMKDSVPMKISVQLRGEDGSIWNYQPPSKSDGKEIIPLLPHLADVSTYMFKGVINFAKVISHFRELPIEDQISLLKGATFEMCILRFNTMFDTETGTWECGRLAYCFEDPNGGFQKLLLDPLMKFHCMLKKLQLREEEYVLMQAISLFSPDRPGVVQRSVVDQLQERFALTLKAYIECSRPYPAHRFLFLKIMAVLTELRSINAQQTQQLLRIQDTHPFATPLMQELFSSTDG

| Structure (SMILES) | Potency [1] | Potency [2] | Potency [3] | Potency [4] | Potency [5] | Potency [6] | Potency [7] | outcome [8] | Potency [9] | Potency [10] | Potency [11] | Potency [12] | Potency [13] | outcome [14] | Potency [15] | max activation [16] | outcome [17] | Potency [18] | outcome [19] |
| --- | --- | --- | --- | --- | --- | --- | --- | --- | --- | --- | --- | --- | --- | --- | --- | --- | --- | --- | --- |
| CCCCNC(N)=O | inactive | inactive | inactive | inactive | inactive | inactive | inactive | inactive | inactive | inactive | inactive | inactive | inactive | – | – | – | – | – | – |
| S=c1nc[nH]c2nc[nH]c12 | inactive | inactive | – | 8.41 µM (active) | 4.74 µM (active) and 11.9 µM (active) | – | – | – | inactive | inactive | inactive | inactive | – | inactive | inactive | -6.82% (inactive) | inactive | – | – |
| CCCCCCOC(C)=O | inactive | inactive | inactive | – | inactive and 8.63 µM (active) | inactive | inactive | – | – | inactive | inactive | inactive | inactive | inactive | inactive | – | – | inactive | – |
| COC(=O)c1ccc(C(=O)OC)cc1 | inactive | – | – | – | 17.5 µM (active) and inactive | inactive | inactive | – | inactive | 9.82 µM (active) and inactive | 780 nM (active) and inactive | inactive | inactive | inactive | 7.08 µM (active) and inactive | – | – | 2.2 µM (active) and inactive | inactive |
| Oc1c(Cl)cc(Cl)c(Cl)c1Cl | inactive | – | inactive | inactive | – | inactive | inactive | inactive | inactive | inactive | – | inactive | – | inactive | – | – | – | 59.8 µM (active) and 54.5 µM (active) | – |
| OCC1CCCO1 (stereo not given) | inactive | inactive | inactive | inactive | inactive | inactive | inactive | – | inactive | inactive | inactive | inactive | inactive | – | – | – | – | – | inactive |
| Cc1cc(Cc2ccc(N)c(C)c2)ccc1N | inactive | inactive | – | inactive | inactive | inactive | inactive | inactive | inactive | inactive | inactive | inactive | inactive | – | inactive | – | – | 61.1 µM (active) | inactive |
